Tb PFK block: blocks T. brucei phosphofructokinase | 330,000 tested, 0.17% active | Potency, µM (series often up to 57.5 µM), most hits filed as inhibitors | T. brucei PFK, ADP-Glo luminescence | O15648; also: nearly all actives have a fitted effect of over 60% in size
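1.25 nM PFK with 0.5 mM F6P and 0.1 mM ATP in 0.1 M TEA pH 8.0, 5 mM MgCl2, incubated 45 min at room temperature; ADP measured by ADP-Glo luminescence; compounds titrated up to 57 uM.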
Rango release inh: prevents RanGTP from dissociating the Rango-importin beta complex; O95149+P62826; Biochemical FRET Rango-importin beta, RanGTP-induced dissociation; Potency, µM (top dose mostly 46.1 µM); 340,000 tested, 0.071% active; AID 540253; calls by dose curve; also: nearly all actives have a fitted effect of over 45% in size
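Compounds preincubate 5 min with complex of recombinant Rango and importin beta in PBS with 1 mM DTT. Ran (0.6 uM) loaded with 2 mM GTP plus 0.2 uM RCC1 starts dissociation; FRET is recorded 45 min later.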
Rango-impB inh: prevents formation of the Rango-importin beta complex; Rango CFP/YFP FRET sensor + importin beta, 45 min; Potency, µM (series often up to 92.2 µM); 340,000 tested, 0.031% active; calls by dose curve; also: nearly all actives have a fitted effect of over 15% in size
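FRET biosensor (snurportin 1 IBB flanked by EYFP and cerulean), 50 nM, with compound 5 min, then 0.125 microM importin beta in PBS, 1 mM DTT, 0.02% Tween-20, 0.1% BSA. CFP/YFP ratio read after 45 min at room temperature; pre-read flags interference.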
ELG1 DNA repair: blocks ELG1-dependent DNA repair in HEK293T cells; HEK293T ELG1-luciferase reporter, luminescence, 16 h; DNA damage induced by 5-fluorouridine; 330,000 tested, 2.3% active; Potency, µM (series often up to 46.1 µM), actives largely listed as inhibitors; also: nearly all actives have a fitted effect of over 55% in size
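Step one: seed 2,000 cells per well. Step two: pin-transfer compound or DMSO alongside 5-fluorouridine. Step three: incubate 16 hr, 37 °C, 5% CO2. Step four: add ONE-Glo, wait 30 min, read luminescence.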
PKM2 activator: activators of human pyruvate kinase M2 | P14618 | purified PKM2, Kinase-Glo ATP luminescence, activation; response scale: 0% is enzyme alone, no compound | Potency, µM (doses to about 57.5 µM), hits mostly activators | 260,000 tested, 0.34% active | AID 1631; also: nearly all actives have a fitted effect of over 55% in size
Target sequence (P14618 whole entry, looked up): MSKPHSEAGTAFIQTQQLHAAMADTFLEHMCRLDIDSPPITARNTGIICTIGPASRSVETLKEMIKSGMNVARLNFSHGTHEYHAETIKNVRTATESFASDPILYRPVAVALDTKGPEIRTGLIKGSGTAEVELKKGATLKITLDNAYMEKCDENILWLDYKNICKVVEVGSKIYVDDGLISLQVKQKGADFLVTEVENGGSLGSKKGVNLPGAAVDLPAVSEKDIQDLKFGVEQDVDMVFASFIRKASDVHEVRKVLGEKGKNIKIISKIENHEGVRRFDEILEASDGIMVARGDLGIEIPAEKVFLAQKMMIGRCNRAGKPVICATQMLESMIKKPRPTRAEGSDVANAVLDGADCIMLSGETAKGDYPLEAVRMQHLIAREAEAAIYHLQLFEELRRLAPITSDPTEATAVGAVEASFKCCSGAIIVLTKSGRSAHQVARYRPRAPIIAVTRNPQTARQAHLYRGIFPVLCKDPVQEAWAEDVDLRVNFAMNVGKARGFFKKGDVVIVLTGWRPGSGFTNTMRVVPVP
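ATP formation by purified human PK-M2, quantified via coupled luciferase luminescence after 1 h at room temperature with 0.1 mM ADP and 0.5 mM PEP final.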
Tb PGK inh: inhibitors of T. brucei phosphoglycerate kinase; P07378; PGK/GAPDH coupled, Kinase-Glo luminescence, 60 min; Potency, µM (highest dose often 57.5 µM), hits mostly inhibitors; 380,000 tested, 0.043% active; AID 602233; also: nearly all actives have a fitted effect of over 60% in size
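Luminescent ATP detection (Kinase-Glo Plus) follows a 60-minute room-temperature incubation, with wells lacking PGK as controls. Buffer: 100 mM TEA (pH 7.6), 5 mM MgCl2, 0.01% Tween-20. Coupling enzyme GAPDH (100 nM final) supplies unstable 1,3-BPG in-well.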
Hits are given with their value; n = inactive; u = inconclusive; x = no result shown. An excerpt weighted towards active compounds, which were near 2.4% of everything screened. Unless noted, calls follow the shape of the dose curve; as a rule, active = well fitted curve in the direction sought with a large enough effect; inconclusive = small, poorly fitted or top-dose-only effect, or another doubt; inactive = no such curve, though single readings can be large; an effect the other way counts as inactive or inconclusive.

SMILES	Tb PFK block	Rango release inh	Rango-impB inh	ELG1 DNA repair	PKM2 activator	Tb PGK inh
COc1ccc(C(=O)N2CCN(c3ccc(NC(=O)c4cccs4)cc3)CC2)cc1	n	n	n	12µM	n	n
Cc1cc(NC(=O)C(C)SCC(=O)OCc2c(Cl)cccc2Cl)no1 (stereo not drawn)	n	n	n	n	n	n
O=C(c1ccc(NS(=O)(=O)c2cccs2)cc1)N1CCN(c2ccccc2Cl)CC1	n	n	n	n	6.3µM	n
O=C(c1ccc(Cn2c(=S)[nH]c3cc4c(cc3c2=O)OCO4)cc1)N1CCN(c2ncccn2)CC1	n	x	x	7.3µM	n	x
CCOc1cc(/C=C/c2nc3ccccc3s2)ccc1OCC(=O)N1CCOCC1	n	n	n	23µM	n	n
Cc1cc(Cl)c(S(=O)(=O)N2CCCCCC2)cc1OCC(N)=O	n	n	n	u	n	n
CC(=O)C1=C(O)C(=O)N(c2ccc(Br)cc2)C1c1cccc([N+](=O)[O-])c1 (stereo not drawn)	n	n	n	n	n	n
C=C(C(=O)c1ccccc1)C(C)C(=C)C(=O)c1ccccc1	n	n	n	20.6µM	n	n
COc1ccc(S(=O)(=O)N2CCN(C(=O)c3cccs3)CC2)cc1	n	n	n	u	14µM	n
Cc1[nH]c2ccccc2c1/C=N/n1cnnc1	n	n	n	u	n	n
COc1ccc(-c2cc(C(F)F)n3ncc(C(=O)N4CCN(C)CC4)c3n2)cc1	n	n	n	7.3µM	n	n
COc1cc(C#Cc2c(-c3cncn3C)n(C)c3ccc(-c4ccc(OC)c(OC)c4)cc23)cc(OC)c1	n	n	n	7.3µM	x	n
Cc1cccc(OCC(O)Cn2c(N3CCCCC3)nc3c2c(=O)n(C)c(=O)n3C)c1 (stereo not drawn)	n	n	n	u	x	n
C=CCc1cc(OC)ccc1OCCN1CC(C)OC(C)C1 (stereo not drawn)	n	n	n	n	n	n
CC(C)(C)NC(=O)CCSc1nc(-c2ccc3c(c2)OCO3)cc(C(F)(F)F)n1	x	x	x	x	x	n
CN(/N=C\c1ccc(O)c(O)c1)c1nc(-c2ccccc2)cc(-c2ccccc2)n1	n	n	n	13µM	n	n
COc1ccc(S(=O)(=O)N2CCN(S(=O)(=O)c3ccc4c(c3)OCCO4)CC2)cc1C	n	n	n	n	3.5µM	n
COc1cccc(CNC(=O)c2cccn2-c2nnc(N3CCCC3)s2)c1	x	x	x	x	x	n
CC1C(=O)N2CCCc3cc(S(=O)(=O)N4CCN(c5cccc(Cl)c5)CC4)cc1c32 (stereo not drawn)	n	n	n	n	x	n
O=C(/C=C/c1cccs1)c1cc(Br)ccc1OC(=O)N1CCOCC1	n	n	n	16.4µM	n	n
O=C(CCCn1c(=S)[nH]c2cc3c(cc2c1=O)OCO3)N1CCN(c2ccc(Cl)cc2)CC1	n	n	n	23µM	n	n
COc1cccc(NC(=O)CSc2ccc3nnc(-c4ccccn4)n3n2)c1	n	n	n	n	n	n
Cc1ccnc2c1ccc1c(C)ccnc12	n	n	n	2.3µM	x	n
CCCCn1nc(C(=O)Nc2ccc(-n3cnnn3)cc2)c2ccccc2c1=O	n	n	n	7.3µM	x	n
COc1ccccc1N1CCN(CC(=O)Nc2ccccc2C(=O)NCCc2ccccc2)CC1	n	n	n	u	x	n
SMILES	Tb PFK block	Rango release inh	Rango-impB inh	ELG1 DNA repair	PKM2 activator	Tb PGK inh
CCOC(=O)N1CCN(Cc2nc3c(c(=O)n(C)c(=O)n3C)n2Cc2cccc(C)c2)CC1	n	n	n	18.4µM	n	n
COc1cc2nc(CN3CCN(S(=O)(=O)c4c(F)cccc4F)CC3)[nH]c(=O)c2cc1OC	n	n	u	5.8µM	x	n
Cc1cc(C)cc(NC(=O)c2ccc3oc(=O)c(S(=O)(=O)c4ccc(F)cc4)cc3c2)c1	x	x	x	x	x	n
COc1ccc(/C=N\NC(=O)c2ccccc2)cc1COc1ccc(F)cc1	n	n	n	u	n	n
CN(C)S(=O)(=O)c1ccc(Cl)c(NC(=O)CN2CCN(Cc3ccc4c(c3)OCO4)CC2)c1	n	n	n	21µM	n	n
O=C(Cn1c(=O)nc(-c2ccccc2)c2cc(Cl)ccc21)N1CCN(c2ccccc2F)CC1	x	x	x	x	x	n
Cc1cc(C)c2cc(CN(CCO)C(c3nnnn3Cc3ccc(F)cc3)C(C)C)c(=O)[nH]c2c1 (stereo not drawn)	n	x	x	5.2µM	n	x
Cc1ccccc1NC(=O)CCCNC(=O)c1ccc(Cl)cc1	n	n	n	n	n	n
CC1CCC2(CC1)NC(=O)N(CC(=O)Nc1ccc(F)cc1)C2=O (stereo not drawn)	n	n	n	n	x	n
O=C1S/C(=C\c2ccc(N3CCOCC3)o2)C(=O)N1Cc1c(F)cccc1Cl	n	n	u	n	2.5µM	x
Cn1c(SCC(=O)NCc2ccc3c(c2)OCO3)nc2scc(-c3cccs3)c2c1=O	n	n	n	13µM	n	n
COc1cc(NC(=O)c2cc3c(Cl)nc4ccccc4c3s2)cc(OC)c1OC	n	n	n	6.5µM	n	n
CC(=O)NCC(=O)NC1CCCc2c1cnn2-c1ccc(C(C)(C)C)cc1 (stereo not drawn)	n	n	n	n	n	n
Cc1ccc(C)c(N2CCN(C(=O)c3c4c(nc5ccccc35)C(=O)N(C3CCCCC3)C4)CC2)c1	x	x	x	x	x	n
C=CCNC(=S)N/N=C(\C)c1ccccn1	n	n	n	0.18µM	n	n
CC(=O)Nc1nc(-c2ccc3c(c2)CC(C)N3C(=O)C2CC2)c(C)s1 (stereo not drawn)	n	n	n	8.2µM	x	n
O=C(c1ccco1)N1CCN(c2nc3ccccc3c(=O)n2-c2ccccc2)CC1	n	n	n	21µM	n	n
Cc1cc(Cl)c(S(=O)(=O)N2CCCC2)cc1OCC(N)=O	n	n	n	n	n	n
COc1cc(CNC(=O)CSCc2nc3cccnc3n2C2CCCCC2)cc(OC)c1OC	x	x	x	x	x	n
CCN(CC)S(=O)(=O)c1ccc(N2CCOCC2)c(NC(=O)c2cc(Cl)c3c(c2)OCO3)c1	n	u	n	8.2µM	x	n
CCCCn1c(N)c(Sc2ccc(C)cc2)c(=O)[nH]c1=O	n	n	n	n	16µM	n
COC(=O)N/N=C/c1c(C)c(C(=O)c2ccc(F)cc2)n2ccccc12	n	u	u	23.1µM	n	n
COc1ccc(N2CCN(C(=O)C(Cc3ccccc3)n3cccc3)CC2)cc1 (stereo not drawn)	n	n	n	n	n	n
COc1ccccc1C(=O)NCC(=O)NCC1(N2CCCCC2)CCCCC1	n	n	n	n	x	n
Cc1cc(Cl)ccc1NC(=O)CN1C(=O)C(=O)N(C2CCCC2)C1=O	n	n	n	n	x	n
Cc1ccc(CNC(=O)c2cnn3c(C)c(Cc4c(F)cccc4Cl)c(C)nc23)cc1	x	x	x	x	x	n
COCCN1CCN(c2c(C)c(C)nc3cc(-c4cccc(OC)c4)nn23)CC1	x	n	n	x	x	n
C=CCNC(=S)N/N=C/c1ccc(C(F)(F)F)cc1	n	u	n	4.61µM	n	n
